Settings in all cases: mRNA level, 48 h; actives raise or lower the signal
Read-out in assay [1]: Cytochrome P450 7A1 (Homo sapiens) (UniProt P22680)
In words: LTEA_HepaRG_CYP7A1: Life Technologies and Expression Analysis (LTEA) Assay for Cytochrome P450 7A1 (CYP7A1) using HepaRG (AID 2283496). In outline:
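Gene expression endpoint in human HepaRG liver cells treated for 48 h with test chemicals (up to 100 uM, 0.5% DMSO). Values come from bidirectional concentration-response fitting versus DMSO.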

Read-out in assay [2]: Glutathione S-Transferase (GSTA2), GSTA2 (gene 2939)
As to the kind of experiment: LTEA_HepaRG_GSTA2: Life Technologies and Expression Analysis (LTEA) Assay for Glutathione S-Transferase (GSTA2) using HepaRG (AID 2283497). In a few lines:
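HepaRG, 48 h dosing, 8-pt half-log CRC from 100 uM, 0.5% DMSO vehicle, n=2; RNA → Fluidigm TaqMan qRT-PCR; GSTA2 vs ACTB/GAPDH/POLR2A; gain/loss fit vs DMSO.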

Read-out in assay [3]: Glutamate-cysteine ligase catalytic (GCLC), GCLC (gene 2729)
In words: LTEA_HepaRG_GCLC: Life Technologies and Expression Analysis (LTEA) Assay for Glutamate-cysteine ligase catalytic (GCLC) using HepaRG (AID 2283498). In outline: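 Read-out is GCLC transcript level by Fluidigm-based TaqMan qRT-PCR, normalized to three housekeeping genes and fitted in both directions relative to 0.5% DMSO. Human HepaRG cells received chemicals for 48 h, up to 100 uM.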

Read-out in assay [4]: growth arrest and DNA damage 45 (GADD45G), GADD45G (gene 10912)
As to the kind of experiment: LTEA_HepaRG_GADD45G: Life Technologies and Expression Analysis (LTEA) Assay for growth arrest and DNA damage 45 (GADD45G) using HepaRG (AID 2283499). In outline: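 Gain or loss of GADD45G mRNA, quantified by TaqMan qRT-PCR against three housekeeping genes, is fitted in both directions relative to 0.5% DMSO. Human HepaRG cultures receive test chemical for 48 h at up to 100 uM.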

Read-out in assay [5]: Glutamate-cysteine ligase regulatory (GCLM), GCLM (gene 2730)
In words: LTEA_HepaRG_GCLM: Life Technologies and Expression Analysis (LTEA) Assay for Glutamate-cysteine ligase regulatory (GCLM) using HepaRG (AID 2283500). In a few lines:
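Human liver HepaRG cultures receive test chemicals for 48 hours at up to 100 uM in 0.5% DMSO. GCLM expression is measured by qRT-PCR and analysed for increases or decreases against vehicle.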

Read-out in assay [6]: Glutathione S-transferase M3 (GSTM3), GSTM3 (gene 2947)
As to the kind of experiment: LTEA_HepaRG_GSTM3: Life Technologies and Expression Analysis (LTEA) Assay for Glutathione S-transferase M3 (GSTM3) using HepaRG (AID 2283501). In outline:
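HepaRG, plated 48 h, then serum-free induction medium; test chemical 48 h, duplicate; 100 uM top, half-log x8, 0.5% DMSO. Read-out: GSTM3 mRNA (TaqMan qRT-PCR, Fluidigm array). Bidirectional fit vs DMSO.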

Read-out in assay [7]: Heat shock 70 kDa protein 1 (HSPA1A), gene 3303
In words: LTEA_HepaRG_HSPA1A: Life Technologies and Expression Analysis (LTEA) Assay for Heat shock 70 kDa protein 1 (HSPA1A) using HepaRG (AID 2283502). In outline: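 HSPA1A induction in human HepaRG liver cells is measured after 48 h of chemical treatment (100 uM maximum, 0.5% DMSO vehicle). Expression comes from qRT-PCR normalized to endogenous controls.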

Read-out in assay [8]: Hypoxia-inducible factor 1-alpha (Homo sapiens) (UniProt Q16665)
As to the kind of experiment: LTEA_HepaRG_HIF1A: Life Technologies and Expression Analysis (LTEA) Assay for Hypoxia-inducible factor 1 (HIF1A) Trancription factor using HepaRG (AID 2283503).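 Also: HIF1A transcript by TaqMan qRT-PCR normalized to ACTB GAPDH and POLR2A.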 In a few lines:
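HepaRG, 48 h exposure, 8-pt half-log series from 100 uM, 0.5% DMSO vehicle, duplicates. Readout: HIF1A transcript by qRT-PCR (Fluidigm array), housekeeping-normalised. Bidirectional curve fit vs DMSO baseline.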

Read-out in assay [9]: 3-Hydroxy-3-Methylglutaryl-CoA Synthase 2 (HMGCS2), HMGCS2 (gene 3158)
As to the kind of experiment: LTEA_HepaRG_HMGCS2: Life Technologies and Expression Analysis (LTEA) Assay for 3-Hydroxy-3-Methylglutaryl-CoA Synthase 2 (HMGCS2) using HepaRG (AID 2283504). In outline:
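HepaRG, plated 48 h then switched to serum-free induction media; cmpd 8-pt, max 100 uM, 1/2-log, 0.5% DMSO, n=2, 48 h. HMGCS2 mRNA by Fluidigm TaqMan qRT-PCR, ACTB/GAPDH/POLR2A norm; bidirectional fit vs DMSO.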

Read-out in assay [10]: HGF (gene 3082)
In words: LTEA_HepaRG_HGF: Life Technologies and Expression Analysis (LTEA) Assay for Hepatocyte Growth Facto (HGF) using HepaRG (AID 2283505). In outline: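 Read-out is HGF transcript level by qRT-PCR, normalized to three housekeeping genes, fitted bidirectionally against 0.5% DMSO vehicle. Human HepaRG cells received test chemicals for 48 h at up to 100 uM.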

A word on the AC50: it is the concentration giving half of the maximal activity seen.

The source made the active and inactive calls. The calls were made as follows: active = hit-call score of the fitted dose curve at least 0.9, where 1 is the maximum; inactive = score below 0.9.

Chain of Hypoxia-inducible factor 1-alpha (Homo sapiens) (Q16665 whole entry, looked up): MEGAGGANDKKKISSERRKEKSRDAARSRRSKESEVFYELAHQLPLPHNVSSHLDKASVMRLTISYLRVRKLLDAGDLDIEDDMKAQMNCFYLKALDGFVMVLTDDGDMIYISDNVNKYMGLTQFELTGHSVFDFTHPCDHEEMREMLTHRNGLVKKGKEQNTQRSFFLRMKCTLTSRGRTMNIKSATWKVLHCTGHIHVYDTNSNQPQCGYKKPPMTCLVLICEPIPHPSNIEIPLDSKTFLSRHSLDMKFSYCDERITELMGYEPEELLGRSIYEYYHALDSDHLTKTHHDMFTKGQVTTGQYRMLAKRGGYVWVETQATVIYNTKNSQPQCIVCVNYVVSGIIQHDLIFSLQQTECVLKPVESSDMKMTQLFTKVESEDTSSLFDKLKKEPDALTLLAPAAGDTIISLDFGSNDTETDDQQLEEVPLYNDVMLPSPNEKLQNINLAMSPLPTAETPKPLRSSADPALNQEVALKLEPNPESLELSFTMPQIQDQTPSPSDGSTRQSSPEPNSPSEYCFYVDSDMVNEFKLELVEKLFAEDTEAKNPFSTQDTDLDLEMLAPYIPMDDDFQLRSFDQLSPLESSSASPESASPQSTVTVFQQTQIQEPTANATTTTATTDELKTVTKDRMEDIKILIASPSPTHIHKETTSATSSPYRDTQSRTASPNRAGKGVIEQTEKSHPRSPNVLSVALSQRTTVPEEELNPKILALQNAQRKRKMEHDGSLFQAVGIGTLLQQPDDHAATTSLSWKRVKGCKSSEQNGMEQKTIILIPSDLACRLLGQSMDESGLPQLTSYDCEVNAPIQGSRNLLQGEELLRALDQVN

With `CCCCCCCCOc1ccc(C(=O)c2ccccc2)c(O)c1`, the molecule was classed as inactive in [1], in assay [2], in [3], in assay [4], in [5] and in assay [6]. In addition, the molecule was classed as inactive in assay [7], in assay [8], in [9] and in [10].

For the molecule `c1ccc2n[nH]nc2c1`, the molecule was called inactive in assay [1], in assay [2], in assay [3], in [4], in assay [5] and in assay [6]. The molecule was classed as inactive in assay [7], in [8], in [9] and in assay [10].

As to `O=c1ccc2ccccc2o1`, the result in [1], in assay [2], in assay [3], in assay [4], in assay [5] and in [6] was inactive. For the same molecule, the molecule was called inactive in [7], in [8], in assay [9] and in [10].

Take `Oc1ccc2ccccc2c1`: the result in [1], in assay [2], in assay [3], in assay [4], in [5] and in assay [6] was inactive. Moreover, the call in assay [7], in [8], in [9] and in assay [10] was inactive.

Turning to `CCCCCCCCCCCC[N+](C)(C)C`, the AC50 in assay [1] was 85.8 µM (active); in assay [2], 93.7 µM (active); in assay [4], 78 µM (active); in assay [5], 84.1 µM (active); in assay [6], 93.9 µM (active); in assay [7] it was 80.9 µM (active). The values for the AC50 in [8], in assay [9] and in [10] were 83.3 µM (active), 95.9 µM (active) and 90.1 µM (active), respectively. Also, the molecule was classed as inactive in assay [3].

On to `O=C1c2ccccc2C(=O)N1CCc1noc(-c2ccc(CN3CCCCCC3)s2)n1`, for which the outcome in assay [1], in assay [2], in assay [3], in assay [4], in assay [5] and in [6] was inactive. For the same molecule, the molecule was classed as inactive in assay [7], in [8], in [9] and in assay [10].

As for `CC(C)(c1cc(Br)c(O)c(Br)c1)c1cc(Br)c(O)c(Br)c1`, the call in assay [1], in [4], in [5], in assay [6] and in assay [10] was inactive. Besides, the AC50 in [2] was 72.4 µM (active); in assay [3], 78 µM (active); in [7], 88.6 µM (active); in [8] it was 74 µM (active); in assay [9], 89.2 µM (active).

As for `CCCCCCCCCCCO`, the molecule was called inactive in [1], in assay [2], in assay [3], in assay [4], in [5] and in assay [6]. In addition, the call in assay [7], in assay [8], in [9] and in [10] was inactive.

For `Cc1oc2c(NC(=O)c3c(Cl)cccc3Cl)cccc2c1C(C)(C)O`, the AC50 in assay [1] was 57.3 µM (active); in assay [2] it was 38.2 µM (active); in assay [3], 68.7 µM (active); in [5], 50 µM (active); in assay [6], 34.4 µM (active); in assay [7] it was 79.6 µM (active). Further, the results for the AC50 in [9] and in assay [10] were 52.8 µM (active) and 85.7 µM (active), respectively. In addition, the molecule was called inactive in assay [4] and in assay [8].

For the molecule `CCN(Cc1cccc(S(=O)(=O)O)c1)c1ccc(C(=C2C=CC(=[N+](CC)Cc3cccc(S(=O)(=O)O)c3)C=C2)c2ccccc2S(=O)(=O)[O-])cc1`, the call in assay [1], in assay [2], in assay [3], in assay [4], in [5] and in assay [6] was inactive. Further, the molecule was called inactive in [7], in [8], in [9] and in [10].

Regarding `CN(C)C(=O)C1(N2CCCCC2)CCN(CC[C@@]2(c3ccc(Cl)c(Cl)c3)CN(C(=O)c3ccccc3)CCO2)CC1`, the AC50 is 25.2 µM (active) in [1]; 22 µM (active) in assay [2]; 88.3 µM (active) in assay [3]; 37.8 µM (active) in [4]; 88.3 µM (active) in [5]; 27.3 µM (active) in assay [6]. Besides, the AC50 in assay [7] is 15.2 µM (active); in assay [8], 33.1 µM (active); in [9], 68.6 µM (active). In [10], the molecule was called inactive.

In the case of `CN1C(=O)N(c2ccccc2Br)Cc2cnc(Nc3ccc4c(c3)OCC(CO)O4)nc21` (stereo not given), the AC50 was 72.8 µM (active) in assay [1]; 78 µM (active) in assay [2]; 65.8 µM (active) in [3]; 66.6 µM (active) in assay [4]; 92.4 µM (active) in assay [7]; 1.33 µM (active) in assay [8]. Further, in assay [9], the AC50 was 75.4 µM (active). The result in assay [5], in [6] and in [10] was inactive.

For the molecule `CC[C@@H]1C[C@H](N(Cc2cc(C(F)(F)F)cc(C(F)(F)F)c2)C(C)=O)c2cc(C(F)(F)F)ccc2N1C(=O)OC(C)C`, the call in [1], in [2], in [3], in [4], in [5] and in assay [6] was inactive. The outcome in assay [7], in [8], in assay [9] and in [10] was inactive.

For `CCCCCCCCN(C)CCCCCCCC`, the molecule was called inactive in [1], in assay [2], in assay [3], in [4], in assay [5] and in assay [6]. For the same molecule, the call in assay [7], in assay [8], in assay [9] and in assay [10] was inactive.

`Cc1occc1C(=O)Nc1ccc(C(=O)N2CCC(F)(F)/C(=C\C(=O)N3CCC(N4CCCCC4)CC3)c3ccccc32)cc1`: the half-maximal activity concentration (AC50) in assay [1] is 17.2 µM (active); in [2], 52 µM (active); in [6], 31.2 µM (active); in assay [9], 31.2 µM (active). Also, the call in [3], in assay [4], in [5], in assay [7], in assay [8] and in assay [10] was inactive.

Take `c1ccc(C[n+]2cccc3ccccc32)cc1`: the AC50 was 33.7 µM (active) in assay [1]; 75 µM (active) in assay [2]; 85.9 µM (active) in assay [3]; 43.6 µM (active) in assay [4]; 62.7 µM (active) in assay [5]; 22.8 µM (active) in assay [7]. In addition, the AC50 in assay [9] is 31 µM (active). Further, the call in assay [6], in assay [8] and in assay [10] was inactive.

As for `CC(O)CC(C)(C)O` (stereo not given), the molecule was classed as inactive in assay [1], in assay [2], in assay [3], in assay [4], in assay [5] and in assay [6]. Further, the call in assay [7], in assay [8], in [9] and in assay [10] was inactive.

Turning to `Clc1cc(Cl)c2c(c1)N=C1CCCCCN1C2`, the outcome in assay [1], in assay [2], in assay [3], in [4], in assay [5] and in [6] was inactive. Further, the result in [7], in [8], in assay [9] and in [10] was inactive.

(Values after PubChem BioAssay (EPA / NIEHS).)
